Compound activity: PubChem BioAssay, Broad Institute
A selection follows.
Vaccinia_inh – blocks a specific stage of Vaccinia orthopoxvirus infection, primary screen, cell-based, single point; Vaccinia-infected cells, mCherry/Venus stage reporter fluorescence; active compounds read low; activity change (mCherry), % (test concentration not listed); 89,000 tested, 0.01% active; AID 1053133, 2014; in the data active = activity change below about -37%, passing the limit was not always enough; tested in A549 cells
The depositor's hits bear a star.

SMILES Vaccinia_inh
CO[C@H]1CN(C)C(=O)c2cc(NC(=O)c3cnccn3)ccc2OC[C@@H](C)N(CC2CC2)C[C@H]1C 26.3
CCC(=O)N1CCC2(CC1)CN(C(=O)Cc1ccccc1)[C@H](CO)c1c2c2ccc(OC)cc2n1C -12.7
CO[C@@H]1CN(C)C(=O)c2ccc(NC(=O)C3CC3)cc2OC[C@@H](C)N(CC2CCCC2)C[C@H]1C -8.5
CN(C)C(=O)[C@H]1[C@H](CO)[C@H]2Cn3c(ccc(/C=C/c4ccccc4)c3=O)[C@H]2N1CC1CC1 -3.0
COCC(=O)Nc1ccc2c(c1)OC[C@H](C)N(C(=O)COC)C[C@H](C)[C@@H](OC)CN(C)C2=O 24.6
CO[C@H]1CN(C)C(=O)c2ccc(NC(C)=O)cc2OC[C@H](C)N(Cc2nccs2)C[C@@H]1C 9.6
O=C(NC1CCCCC1)N1CC2(C1)[C@H](c1ccccc1)[C@@H](CO)N2CC1CC1 0.8
C[C@H](CO)N1C[C@H](C)[C@@H](CN(C)Cc2ccc3c(c2)OCO3)Oc2c(NS(=O)(=O)c3ccc(Cl)cc3)cccc2C1=O 1.9
COc1ccc2c3c(n(C)c2c1)[C@@H](CO)N(C(C)=O)CC31CN(C(=O)C2CCOCC2)C1 15.7
C[C@@H]1CN([C@@H](C)CO)C(=O)c2cc(C#CC3CCCC3)cnc2O[C@@H]1CN(C)C(=O)C1CC1 -5.2
COc1cccc(CN2[C@@H](CO)[C@@H](c3ccccc3)C23CN(C(=O)C2CCOCC2)C3)c1 0.1
O=S(=O)(c1ccccc1)N1C[C@H]2[C@@H](c3ccccc31)[C@@H](CO)N2Cc1ccccc1 -10.7
C=CC[C@]1(C(=O)N(C)C)COC(c2ccc(OCCCO)cc2)=N1 7.2
Cc1noc(C)c1NC(=O)Nc1ccc2c(c1)C(=O)N([C@@H](C)CO)C[C@H](C)[C@H](CN(C)Cc1ccccc1)O2 19.3
COc1ccc2c3c([nH]c2c1)[C@@H](CO)N(C)CC31CN(C(=O)NC(C)C)C1 9.5
